Laboratory results published in PubChem BioAssay (Tox21).
Results filed as inconclusive are left out. Active and inactive are the calls of the source. Unless noted, calls follow the shape of the full dose curve.

Tests used:
[1] = Nuclear factor erythroid 2-related factor 2/antioxidant responsive element (Nrf2/ARE) small molecule agonists: qHTS cell viability counter screen in human keratinocytes (AID 1919968; active = well fitted curve in the direction sought with a large enough effect in the repeat runs; an effect the other way counts as inactive or inconclusive; also: nearly all actives have a fitted effect of over 55% in size)
Outline: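 In human HaCaT keratinocytes stably expressing an ARE-driven luciferase, compound exposure lasted 23 h at 37 C under 5% CO2. Viable cells are quantified with a protease-based fluorogenic reagent (CellTiter-Fluor) read 1 h after addition.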

[2] = Nuclear factor erythroid 2-related factor 2/antioxidant responsive element (Nrf2/ARE) small molecule agonists: luciferase reporter gene qHTS assay in human keratinocytes (AID 1919969); also: nearly all actives have a fitted effect of over 35% in size; also: potency is read from the fitted curve at half-maximal effect
[3] = target: Gonadotropin-releasing hormone receptor (Homo sapiens) (UniProt P30968); test: Human gonadotropin-releasing hormone receptor (GnRHR) small molecule agonists, calcium flux assay in GnRHR-HEK293 cells (AID 1920063); also: nearly all actives have a fitted effect of over 35% in size
Sequence of Gonadotropin-releasing hormone receptor (Homo sapiens) (P30968 whole entry, looked up): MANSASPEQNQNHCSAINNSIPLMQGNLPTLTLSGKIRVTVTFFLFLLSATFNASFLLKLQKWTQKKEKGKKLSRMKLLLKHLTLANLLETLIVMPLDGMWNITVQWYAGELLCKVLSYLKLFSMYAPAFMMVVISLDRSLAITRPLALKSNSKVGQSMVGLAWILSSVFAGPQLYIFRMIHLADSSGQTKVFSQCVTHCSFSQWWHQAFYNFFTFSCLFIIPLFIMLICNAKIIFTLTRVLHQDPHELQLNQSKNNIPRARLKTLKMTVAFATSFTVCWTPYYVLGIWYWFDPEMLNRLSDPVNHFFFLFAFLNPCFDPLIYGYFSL
Outline: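 Intracellular calcium rise is the read-out: engineered human GnRHR HEK293 cells, dye-loaded, are exposed to DMSO-dissolved compounds and fluorescence at Ex/Em 480/540 is tracked for 3 min.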

[4] = target: KiSS-1 receptor (Homo sapiens) (UniProt Q969F8); test: Human kisspeptin (KISS1R) small molecule agonists, calcium flux assay in KISS1R-HEK293 cells (AID 1920064; active = well fitted curve in the direction sought with a large enough effect in the repeat runs; an effect the other way counts as inactive or inconclusive)
Sequence of KiSS-1 receptor (Homo sapiens) (Q969F8 whole entry, looked up): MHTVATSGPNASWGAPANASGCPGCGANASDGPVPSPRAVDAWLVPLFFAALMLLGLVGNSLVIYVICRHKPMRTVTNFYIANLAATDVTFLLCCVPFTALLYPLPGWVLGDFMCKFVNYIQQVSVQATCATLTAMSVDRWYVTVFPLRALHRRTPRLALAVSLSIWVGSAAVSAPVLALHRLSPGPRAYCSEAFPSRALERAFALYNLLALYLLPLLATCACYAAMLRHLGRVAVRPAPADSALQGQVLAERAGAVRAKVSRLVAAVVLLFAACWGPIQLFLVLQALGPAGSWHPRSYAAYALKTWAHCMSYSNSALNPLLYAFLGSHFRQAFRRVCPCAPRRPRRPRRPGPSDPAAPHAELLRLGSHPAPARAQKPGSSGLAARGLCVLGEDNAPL
Outline: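 Concentration-response testing used 15 concentrations in triplicate on human KISS1R-expressing HEK293 cells. Calcium-dependent fluorescence (Ex/Em 480/540) was followed kinetically for 3 min after compound transfer.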

[5] = G protein-coupled receptor (GPCR) small molecule agonists, calcium flux assay: HEK293 wild type cell line counter screen (AID 1920065)
Outline: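 Fluorescence intensity signals activation. After overnight (18 h) culture and a 1 h calcium dye load at 37 C, compounds are added by pin tool and the plate read at 480/540 nm for 3 min in 1 s steps.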

[6] = p53 small molecule agonists, cell-based qHTS assay with human liver microsomes (AID 1963577);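 also: p53 response element beta-lactamase reporter cells with liver microsomes plus NADPH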
Outline: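 Reporter activation was measured by LiveBLAzer fluorescence intensity in p53RE-bla cells, which had been exposed to compounds for 16 h at 37 C alongside 0.5 mg/mL human liver microsomes and 0.5 mg/mL NADPH (final concentrations).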

[7] = p53 small molecule agonists, cell-based qHTS assay with rat liver microsomes (AID 1963578)
Outline: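 Compound in DMSO added to p53RE-bla cells 5 h post-plating; rat microsomes/NADPH 0.5 mg/mL final; 16 h, 37 C; LiveBLAzer 2 h RT.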

[8] = p53 small molecule agonists, cell-based qHTS assay with human liver microsomes: qHTS cell viability counter screen (AID 1963579); also: nearly all actives have a fitted effect of over 45% in size
Outline: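 HLM-supplemented (0.5 mg/mL final) and NADPH-supplemented (0.5 mg/mL final) p53RE-bla cultures, 4,000 cells per well, were dosed with compounds in DMSO for 16 h at 37 C; luminescent ATP detection (CellTiter-Glo, 30 min, room temperature) quantified surviving cells.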

[9] = p53 small molecule agonists, cell-based qHTS assay: qHTS cell viability counter screen (AID 1963581); also: nearly all actives have a fitted effect of over 45% in size
Outline: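 Luminescence from CellTiter-Glo, reflecting ATP content, serves as the cytotoxicity measure; it is taken after the 2 h reporter substrate step in HCT-116 p53RE-bla cells dosed for 16 h at 37 C.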

[10] = target: 5-hydroxytryptamine receptor 2A (Homo sapiens) (UniProt P28223); test: 5-hydroxytryptamine receptor 2A (HTR2A) small molecule antagonists, cell-based qHTS assay (AID 1963586); also: nearly all actives have a fitted effect of over 45% in size
Sequence of 5-hydroxytryptamine receptor 2A (Homo sapiens) (P28223 whole entry, looked up): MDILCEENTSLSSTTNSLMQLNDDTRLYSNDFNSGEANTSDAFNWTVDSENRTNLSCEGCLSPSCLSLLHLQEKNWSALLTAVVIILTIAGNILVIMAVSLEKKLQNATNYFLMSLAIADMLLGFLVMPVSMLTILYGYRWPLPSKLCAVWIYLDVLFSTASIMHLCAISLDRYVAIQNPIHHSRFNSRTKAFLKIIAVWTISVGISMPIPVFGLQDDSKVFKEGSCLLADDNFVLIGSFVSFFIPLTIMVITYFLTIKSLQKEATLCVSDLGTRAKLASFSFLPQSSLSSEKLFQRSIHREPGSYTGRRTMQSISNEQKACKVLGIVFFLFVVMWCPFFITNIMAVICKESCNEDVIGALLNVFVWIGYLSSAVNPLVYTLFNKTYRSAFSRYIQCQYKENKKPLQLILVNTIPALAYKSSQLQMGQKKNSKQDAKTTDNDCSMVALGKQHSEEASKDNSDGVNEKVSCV
Outline: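 CHO cells stably expressing human HTR2A were plated for 18 h at 37 C, then loaded with calcium dye for 1 h. Compounds were preincubated 5 min at room temperature before DOI (4 nM solution) was added. Kinetic fluorescence was read for 3 min.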

[11] = target: 5-hydroxytryptamine receptor 2A (Homo sapiens) (UniProt P28223); test: 5-hydroxytryptamine receptor 2A (HTR2A) small molecule agonists, cell-based qHTS assay (AID 1963587); also: nearly all actives have a fitted effect of over 30% in size
Outline: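 Kinetic calcium-flux fluorescence (2 min, 1 sec intervals) after compound addition in agonist mode. HTR2A-CHO cells were cultured 18 h, then dye-loaded 1 h at 37 C.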

[12] = target: D(2) dopamine receptor (Homo sapiens) (UniProt P14416); test: Dopamine D2 receptor (DRD2) small molecule agonists, cell-based qHTS assay (AID 1963594); also: nearly all actives have a fitted effect of over 35% in size
Sequence of D(2) dopamine receptor (Homo sapiens) (P14416 whole entry, looked up): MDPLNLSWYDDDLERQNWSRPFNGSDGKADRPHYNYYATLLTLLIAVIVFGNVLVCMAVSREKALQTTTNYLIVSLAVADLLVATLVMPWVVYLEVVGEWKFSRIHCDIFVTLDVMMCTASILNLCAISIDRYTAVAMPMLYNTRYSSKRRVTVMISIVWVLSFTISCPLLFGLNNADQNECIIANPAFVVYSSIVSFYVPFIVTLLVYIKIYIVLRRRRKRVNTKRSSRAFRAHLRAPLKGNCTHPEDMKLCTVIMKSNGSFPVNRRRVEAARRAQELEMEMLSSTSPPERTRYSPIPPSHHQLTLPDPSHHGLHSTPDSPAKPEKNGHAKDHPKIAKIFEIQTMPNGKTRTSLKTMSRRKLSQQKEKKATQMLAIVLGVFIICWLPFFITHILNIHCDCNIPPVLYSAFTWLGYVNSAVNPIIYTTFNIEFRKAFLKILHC
Outline: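 cAMP accumulation in DRD2-HEK293 cells measured by HTRF after 1 h detection; compounds added 10 min before NKH477 (200nM […]) forskolin-analogue stimulation, 30 min at room temperature, with Ro20-1724 present at 0.1 mM final.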

[13] = target: D(2) dopamine receptor (Homo sapiens) (UniProt P14416); test: Dopamine D2 receptor (DRD2) small molecule antagonists, cell-based qHTS assay (AID 1963595; active = well fitted inhibition curve with a large enough effect in the signal ratio in the repeat runs, with a control signal flat; the % refers to the signal ratio)
Outline: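 HTRF cAMP read-out at 665 and 620 nm emission (340 nm excitation). Antagonist mode: compounds were tested against 12 nM quinpirole in DRD2-HEK293 cells, with 200 nM NKH477 raising cAMP and 0.1 mM Ro20-1724 blocking its breakdown.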

[14] = target: Muscarinic acetylcholine receptor M1 (Homo sapiens) (UniProt P11229); test: Cholinergic receptor muscarinic 1 (CHRM1) small molecule antagonists, cell-based qHTS assay (AID 1963588); also: nearly all actives have a fitted effect of over 40% in size
Sequence of Muscarinic acetylcholine receptor M1 (Homo sapiens) (P11229 whole entry, looked up): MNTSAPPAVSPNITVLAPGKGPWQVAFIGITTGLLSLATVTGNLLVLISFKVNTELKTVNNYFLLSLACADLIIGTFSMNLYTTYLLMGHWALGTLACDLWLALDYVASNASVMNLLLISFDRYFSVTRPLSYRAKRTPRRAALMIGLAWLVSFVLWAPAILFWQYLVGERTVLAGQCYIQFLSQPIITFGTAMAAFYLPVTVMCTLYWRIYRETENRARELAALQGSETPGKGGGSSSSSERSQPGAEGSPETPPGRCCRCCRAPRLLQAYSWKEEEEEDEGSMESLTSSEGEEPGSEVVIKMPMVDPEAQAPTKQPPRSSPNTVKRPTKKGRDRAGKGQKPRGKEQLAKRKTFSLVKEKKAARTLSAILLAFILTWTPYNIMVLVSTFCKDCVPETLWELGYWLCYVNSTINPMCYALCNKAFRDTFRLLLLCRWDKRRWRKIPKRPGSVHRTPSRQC
Outline: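 Compounds were tested at 15 concentrations in three independent runs. Dye-loaded CHRM1-CHO cells were exposed 5 min at room temperature before stimulation by acetylcholine added at 50nM. Intracellular calcium was read kinetically on FDSS for 3 min.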

[15] = target: Muscarinic acetylcholine receptor M1 (Homo sapiens) (UniProt P11229); test: Cholinergic receptor muscarinic 1 (CHRM1) small molecule agonists, cell-based qHTS assay (AID 1963589); also: nearly all actives have a fitted effect of over 35% in size
Outline: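 Fluorescent calcium dye reports M1 activation in stably transfected CHO cells. Compounds, 15 concentrations, added after 1 h dye loading at 37 C; kinetic reading at 1 sec intervals.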

[16] = cAMP Responsive Elements (CRE) small molecule agonists, cell-based qHTS assay (AID 1963590)
Outline: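 Compound exposure lasted 3 h at 37 C/5% CO2 in CRE-bla HEK 293T cells grown in assay medium with 10% dialyzed FBS and 25 mM HEPES. Reporter signal came from LiveBLAzer B/G FRET substrate, 2 h, room temperature.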

[17] = target: Beta-2 adrenergic receptor (Homo sapiens) (UniProt P07550); test: Adrenergic beta2 receptor (ADRB2) small molecule antagonists, cell-based qHTS assay (AID 1963592); also: series mostly up to about 92 µM; nearly all actives have a fitted effect of over 50% in size
Sequence of Beta-2 adrenergic receptor (Homo sapiens) (P07550 whole entry, looked up): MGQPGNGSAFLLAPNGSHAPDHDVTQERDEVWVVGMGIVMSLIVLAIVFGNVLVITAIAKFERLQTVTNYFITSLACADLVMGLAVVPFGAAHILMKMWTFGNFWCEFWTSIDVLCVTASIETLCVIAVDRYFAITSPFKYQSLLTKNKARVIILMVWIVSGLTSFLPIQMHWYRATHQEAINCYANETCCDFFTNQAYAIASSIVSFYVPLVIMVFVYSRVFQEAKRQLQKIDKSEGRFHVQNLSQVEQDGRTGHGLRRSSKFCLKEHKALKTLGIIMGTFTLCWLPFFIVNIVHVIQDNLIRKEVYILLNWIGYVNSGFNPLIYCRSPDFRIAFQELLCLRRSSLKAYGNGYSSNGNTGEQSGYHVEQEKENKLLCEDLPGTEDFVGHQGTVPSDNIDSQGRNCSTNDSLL
Outline: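 Assay format: CHO-ADRB2 cells, 18-20hr seeding at 37C/5% CO2, then compound plus 1nM isoproterenol agonist mix for 0.5hr RT. Homogeneous time-resolved fluorescence cAMP detection after 1hr, expressed as 665/615 nm ratio.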

[18] = cAMP Responsive Elements (CRE) small molecule antagonists, cell-based qHTS assay (AID 1963591; active = well fitted inhibition curve with a large enough effect in the signal ratio in the repeat runs, not every such curve was filed as active; the % refers to the signal ratio)
Outline: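 Stimulation used NKH477 at a final 0.25 uM for 3 h in compound-treated CRE-bla HEK293T cells, seeded 18 h beforehand. Reporter activity was measured with LiveBLAzer B/G FRET substrate after 2 h at room temperature.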

[19] = p53 small molecule agonists, cell-based qHTS assay (AID 1963582; active = well fitted activation curve with a large enough effect in the signal ratio in the repeat runs, not every such curve was filed as active; the % refers to the signal ratio)
Outline: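 After plating, p53RE-bla cells sat 5 h in the incubator; compounds or DMSO vehicle were pinned in; a 16 h incubation at 37 C followed; FRET substrate was added and, 2 h later at RT, fluorescence was measured.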
% is scaled to controls: 0 for no effect and ±100 for the full control effect.

Cc1ccc(-n2nc(C(C)(C)C)cc2NC(=O)Nc2ccc(OCCN3CCOCC3)c3ccccc23)cc1
inactive: Potency [1] | Potency [2] | Potency [3] | outcome [4] | outcome [5] | Potency [6] | Potency [7] | Potency [8] | Potency [9] | Potency [10] | Potency [11] | Potency [12] | Potency [13]

COc1ccc([C@@H]2Sc3ccccc3NC(=O)[C@@H]2O)cc1
inactive: Potency [1] | Potency [2] | Potency [3] | outcome [4] | outcome [5] | Potency [6] | Potency [7] | Potency [8] | Potency [10] | Potency [11] | Potency [14] | Potency [15] | Potency [16] | Potency [17] | Potency [12] | Potency [13]

CCCOC(=O)c1ccc(O)cc1
inactive: Potency [1] | Potency [3] | outcome [4] | outcome [5] | Potency [6] | Potency [7] | Potency [8] | Potency [10] | Potency [11] | Potency [14] | Potency [15] | Potency [16] | Potency [18] | Potency [12] | Potency [13]
active: Potency [2] 27.3 µM

CCCCCCC(CO)CCCC (stereo unspecified)
inactive: Potency [1] | Potency [2] | Potency [3] | outcome [4] | outcome [5] | Potency [6] | Potency [7] | Potency [8] | Potency [9] | Potency [10] | Potency [15] | Potency [16] | Potency [18] | Potency [17] | Potency [12] | Potency [13]

O=C(OCC1CO1)C1CCCCC1C(=O)OCC1CO1 (stereo unspecified)
inactive: Potency [1] | Potency [3] | outcome [4] | outcome [5] | Potency [6] | Potency [7] | Potency [8] | Potency [9] | Potency [10] | Potency [11] | Potency [14] | Potency [15] | Potency [17] | Potency [13]
active: Potency [2] 68.7 µM

CC(C)CCOC(=O)CC(C)C
inactive: Potency [1] | Potency [2] | Potency [3] | outcome [4] | outcome [5] | Potency [6] | Potency [7] | Potency [8] | Potency [9] | Potency [10] | Potency [11] | Potency [15] | Potency [16] | Potency [18] | Potency [17] | Potency [12] | Potency [13]

CCCCCCCCCCCCS(=O)(=O)Cl
inactive: activity change, negative = cytotoxicity [1] -5.52% [at 19 µM] | activity, positive = activation [2] -14% [at 19 µM] | activity change [3] 1.68% [at 11.8 µM, active compounds read high] | activation [4] 0.356% [at 15.8 µM] | activation [5] -1.76% [at 11.8 µM] | activation [6] 0.955% [at 13.5 µM] | activation [7] -3.11% [at 13.6 µM] | activity change, negative = cytotoxicity [8] 0.65% [at 13.5 µM] | activation [19] -3.88% [at 13.5 µM] | activity, negative = inhibition [10] 6.87% [at 12.7 µM] | activation [11] 18.9% [at 15.9 µM] | activity, negative = inhibition [14] 0.609% [at 12.6 µM] | activation [15] 0.179% [at 15.8 µM] | activation [16] 1.16% [at 19 µM] | activity change, negative = inhibition [18] -6.5% [at 18.9 µM] | activity change, negative = inhibition [17] -6.85% [at 19 µM] | activation [12] 0.808% [at 19 µM] | activity change, negative = inhibition [13] -2.33% [at 18.9 µM]
